Results: PubChem BioAssay
Where “and” joins values, the source holds several entries; their conditions need not be identical. Identical values can stand only once. Values without a mark were called inactive. Where a call stands in place of a potency, no number is given. For part of these data: Potency and affinity values are given separately. Calls of active or inactive are those of the source. Unless noted, how the calls were made is not given here.

Key:
[1] = antimalarial activity against Dd2 strain (AID 2302;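 active means growth inhibition above 50% at the single 2 µM test dose, taken to imply half-maximal potency below 2 µM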); settings: P. falciparum Dd2 in RBCs, LDH growth readout, 72 h; at 2 µM; hits give high values
[2] = human hepatoma cell viability loss – ATP luminescence, cytotoxicity control for P. falciparum antimalarial project, primary screen (AID 2303;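 active means inhibition above 50%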); settings: HepG2 viability, 24-48 h, at 10 µM, hits give high values
[3] = molecular target: L-lactate dehydrogenase (Plasmodium falciparum (isolate CDC / Honduras)) (UniProt Q27743); test: PfLDH activity inhibition – cell lysate, 3D7 strain, counter-screen for P. falciparum growth inhibition project (AID 2304); settings: P. falciparum 3D7 crude extract, LDH APAD/NBT absorbance; at 2 µM; hits give high values
[4] = inhibition of 3D7 malaria parasite growth – strain 3D7 (AID 2306); settings: P. falciparum 3D7 erythrocytic growth, LDH absorbance, 72 h; at 2 µM; hits give high values
[5] = molecular target: Calcium-dependent protein kinase 1 (Plasmodium falciparum (isolate 3D7)) (UniProt P62344); test: PfCDPK1 kinase inhibitors, biochemical, TCAMS library (AID 1159585; cut-off not given, nearly all actives have IC50 up to about 0.98 µM;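 further: inhibitors leave more ATP so luminescence rises with inhibition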); settings: recombinant PfCDPK1, Kinase-Glo ATP depletion luminescence
[6] = molecular target: Plasmodium falciparum protein kinase 6 (PK6, PF3D7_1337100) (UniProt Q8IDW1); test: PfPK6 kinase inhibitors, biochemical, TCAMS library (AID 1159586); settings: recombinant PfPK6, Kinase-Glo ATP depletion luminescence
[7] = molecular target: Protein kinase 7 (PK7), Plasmodium falciparum 3D7 (PF3D7_0213400) (UniProt Q7YTF7); test: inhibition of Plasmodium PK7 catalytic activity – biochemical, TCAMS antimalarial set, Kinase-Glo luminescence (AID 1159587); settings: recombinant PfPK7, Kinase-Glo ATP depletion luminescence
[8] = molecular target: Calcium-dependent protein kinase 4 (Plasmodium falciparum (isolate 3D7)) (UniProt Q8IBS5); test: PfCDPK4 kinase inhibitors, biochemical, TCAMS library (AID 1159588; cut-off not given, nearly all actives have IC50 up to about 0.91 µM); settings: recombinant PfCDPK4, Kinase-Glo ATP depletion luminescence
Calcium-dependent protein kinase 4 (Plasmodium falciparum (isolate 3D7)), sequence (Q8IBS5 whole entry, looked up): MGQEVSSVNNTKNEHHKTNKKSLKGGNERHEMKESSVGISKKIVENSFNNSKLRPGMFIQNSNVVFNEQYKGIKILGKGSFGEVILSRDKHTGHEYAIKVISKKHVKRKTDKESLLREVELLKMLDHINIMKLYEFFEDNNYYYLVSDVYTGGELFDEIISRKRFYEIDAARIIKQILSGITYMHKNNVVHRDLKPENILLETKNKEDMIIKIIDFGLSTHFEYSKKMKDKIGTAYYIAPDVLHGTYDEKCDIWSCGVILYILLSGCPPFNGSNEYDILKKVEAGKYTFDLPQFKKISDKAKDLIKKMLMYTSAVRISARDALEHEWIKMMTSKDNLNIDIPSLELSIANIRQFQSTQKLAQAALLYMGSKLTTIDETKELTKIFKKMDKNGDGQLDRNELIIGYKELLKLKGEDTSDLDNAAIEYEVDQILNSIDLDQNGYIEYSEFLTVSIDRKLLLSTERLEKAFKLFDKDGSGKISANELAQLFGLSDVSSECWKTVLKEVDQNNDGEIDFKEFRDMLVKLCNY

L-lactate dehydrogenase (Plasmodium falciparum (isolate CDC / Honduras)), sequence (Q27743 whole entry, looked up): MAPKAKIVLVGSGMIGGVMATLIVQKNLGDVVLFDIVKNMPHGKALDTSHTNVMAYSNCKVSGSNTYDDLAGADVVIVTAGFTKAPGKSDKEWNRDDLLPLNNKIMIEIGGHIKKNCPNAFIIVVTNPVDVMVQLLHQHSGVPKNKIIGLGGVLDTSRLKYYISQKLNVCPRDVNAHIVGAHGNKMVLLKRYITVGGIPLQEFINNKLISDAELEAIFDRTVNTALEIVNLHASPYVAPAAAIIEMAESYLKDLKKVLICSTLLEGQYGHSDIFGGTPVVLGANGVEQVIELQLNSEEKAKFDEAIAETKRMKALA
Calcium-dependent protein kinase 1 (Plasmodium falciparum (isolate 3D7)), sequence (P62344 whole entry, looked up): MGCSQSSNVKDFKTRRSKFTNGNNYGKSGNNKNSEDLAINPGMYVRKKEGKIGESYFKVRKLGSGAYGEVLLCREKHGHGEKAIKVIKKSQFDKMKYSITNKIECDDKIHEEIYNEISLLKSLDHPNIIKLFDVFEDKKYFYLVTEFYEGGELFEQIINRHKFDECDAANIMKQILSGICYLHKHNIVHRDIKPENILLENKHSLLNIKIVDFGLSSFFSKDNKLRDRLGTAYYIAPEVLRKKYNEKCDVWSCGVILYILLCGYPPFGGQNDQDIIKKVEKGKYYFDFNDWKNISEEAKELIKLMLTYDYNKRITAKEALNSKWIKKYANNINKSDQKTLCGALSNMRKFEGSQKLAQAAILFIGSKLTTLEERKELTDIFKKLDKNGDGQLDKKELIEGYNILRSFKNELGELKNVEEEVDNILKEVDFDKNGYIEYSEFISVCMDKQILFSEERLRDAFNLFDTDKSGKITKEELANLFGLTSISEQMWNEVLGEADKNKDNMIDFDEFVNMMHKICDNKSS
Protein kinase 7 (PK7), Plasmodium falciparum 3D7 (PF3D7_0213400), sequence (Q7YTF7 1-343): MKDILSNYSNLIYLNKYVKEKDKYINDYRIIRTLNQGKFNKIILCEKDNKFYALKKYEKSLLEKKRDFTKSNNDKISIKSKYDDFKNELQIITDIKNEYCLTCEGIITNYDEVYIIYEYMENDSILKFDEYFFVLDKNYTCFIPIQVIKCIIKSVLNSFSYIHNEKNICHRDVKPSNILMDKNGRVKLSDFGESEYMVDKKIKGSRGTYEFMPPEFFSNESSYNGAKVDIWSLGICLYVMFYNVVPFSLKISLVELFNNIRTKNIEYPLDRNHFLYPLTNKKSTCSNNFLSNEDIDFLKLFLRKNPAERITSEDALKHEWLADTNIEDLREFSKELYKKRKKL
Plasmodium falciparum protein kinase 6 (PK6, PF3D7_1337100), sequence (Q8IDW1 1-305): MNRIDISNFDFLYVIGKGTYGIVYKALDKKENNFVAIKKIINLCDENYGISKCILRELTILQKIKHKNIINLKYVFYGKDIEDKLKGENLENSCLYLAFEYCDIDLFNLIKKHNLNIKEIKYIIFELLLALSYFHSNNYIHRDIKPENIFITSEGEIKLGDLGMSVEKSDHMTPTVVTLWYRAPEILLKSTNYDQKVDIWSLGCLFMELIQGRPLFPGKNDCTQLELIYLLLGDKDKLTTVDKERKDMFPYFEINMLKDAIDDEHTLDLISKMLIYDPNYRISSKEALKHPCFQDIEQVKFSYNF

| SMILES | growth inhibition [1] | inhibition [2] | inhibition [3] | growth inhibition [4] | outcome [5] | outcome [6] | outcome [7] | outcome [8] |
| --- | --- | --- | --- | --- | --- | --- | --- | --- |
| CCN(CC(C)O)C(=O)c1ccc(-c2ccc(-c3nc4c(C)cccc4[nH]3)cc2)cc1 (configuration not stated) | 13% | 18% | -5% | 94% (active) | inactive | inactive | inactive | inactive |
| Fc1ccc2ncc(Cl)c(CCN3CCC(NCc4cc5c(cn4)OCCO5)CC3)c2c1 | 20% | 24% | -4% | 93% (active) | inactive | inactive | inactive | inactive |
| CCCC(C)Nc1nc(C)cc(N[C@@H](CC(C)C)C(=O)NCCOc2ccccc2)n1 (some centres not stated) | 28% | 15% | 1% | 93% (active) | inactive | inactive | inactive | inactive |
| Cc1[nH]c(C)c(-c2ccc(CCc3ccc(N)cc3)cc2)c(=O)c1Cl | 97% (active) | 2% | 5% | 97% (active) | inactive | inactive | inactive | inactive |
| COc1ccc(NC(=O)N2CCN(CCCCCNC(=O)/C=C/c3ccc(C(F)(F)F)cc3)CC2)cc1Cl | -5% | 25% | -2% | 94% (active) | inactive | inactive | inactive | inactive |
| CN1CCC(C(=O)Nc2cccc(-c3ccc(-c4nc5ccc(C(F)(F)F)cc5[nH]4)s3)c2)CC1 | 95% (active) | 29% | 0% | 101% (active) | inactive | inactive | inactive | inactive |
| COc1ccc(-c2ccc(S(=O)(=O)Nc3cc4c(cc3OC(C)C)CCN(C)CC4)cc2)cc1 | 2% | 16% | -4% | 98% (active) | inactive | inactive | inactive | inactive |
| O=c1cc(NCCCNCc2cc(Cl)cc(Cl)c2OCc2ccccc2)[nH]c2ccccc12 | 50% (active) | -4% | -2% | 91% (active) | inactive | inactive | inactive | inactive |
| CC(C)Oc1ccc2c(c1)OC(c1ccccc1)(C(F)(F)F)NC2=O (configuration not stated) | 98% (active) | -6% | -2% | 101% (active) | inactive | inactive | inactive | inactive |
| O=C(/C=C/c1ccc(Cl)c(Cl)c1)NC1CCN(Cc2ccc(O)cc2)CC1 | 43% | -1% | 3% | 103% (active) | inactive | inactive | inactive | inactive |
| Cc1[nH]c(C)c(-c2ccc(Oc3ccc(OC(F)(F)F)cc3)cc2)c(=O)c1Br | 95% (active) and 97% (active) | -4% and -1% | 1% and 2% | 96% (active) | inactive | inactive | inactive | inactive |
| CCCC(C)Nc1nc(C)cc(N[C@@H](CC(C)C)C(=O)NCc2ccc(C)cc2)n1 (some centres not stated) | 51% (active) | 16% | -1% | 98% (active) | inactive | inactive | inactive | inactive |
| Oc1ccc(Cl)cc1CN1CCCC(COC(c2ccc(F)cc2)c2ccc(F)cc2)C1 (configuration not stated) | 100% (active) | 20% | 3% | 98% (active) | inactive | inactive | inactive | inactive |
| Cc1cc(CNCCCCCCCNCc2cccc([N+](=O)[O-])c2)ccc1O | -5% | 6% | -1% | 100% (active) | inactive | inactive | inactive | inactive |
| O=C1C(c2ccccc2)=C(Nc2cc(Cl)cc(Cl)c2)c2ccccc21 | 94% (active) | -4% | -3% | 96% (active) | inactive | inactive | inactive | inactive |
| CC(C)(C)CN1C(=O)C(c2ccccc2)(c2ccccc2)N=C1N | 94% (active) | 32% | 1% | 98% (active) | inactive | inactive | inactive | inactive |
| O=C(/C=C/c1ccc(Cl)c(Cl)c1)NC1CCN(CCCNC(=O)c2cccc(Cl)c2)CC1 | 28% | 36% | -2% | 100% (active) | inactive | inactive | inactive | inactive |
| CC(C)C1CCc2nc(N)nc(N)c2C1 (configuration not stated) | -2% | 70% (active) | -5% | 95% (active) | inactive | inactive | inactive | inactive |
| CC(C)(C)c1ccc(N2C(N)=NC(N)=NC2(C)C)cc1 | -2% | 27% | -2% | 93% (active) | inactive | inactive | inactive | inactive |
| Oc1ccccc1CN(CCCN(Cc1ccccn1)Cc1ccccc1O)Cc1ccccn1 | 92% (active) | 64% (active) | 3% | 92% (active) | inactive | inactive | inactive | inactive |

| SMILES | growth inhibition [1] | inhibition [2] | inhibition [3] | growth inhibition [4] | outcome [5] | outcome [6] | outcome [7] | outcome [8] |
| --- | --- | --- | --- | --- | --- | --- | --- | --- |
| Cc1cc(-c2ccc(O)c(CNC3CCCCC3)c2)cnc1N | 100% (active) | 27% | -4% | 102% (active) | inactive | inactive | inactive | inactive |
| COc1ccc(NC(=O)C2CCN(CCCCCNC(=O)/C=C/c3ccc(Cl)c(Cl)c3)CC2)cc1 | -4% | 26% | 6% | 98% (active) | inactive | inactive | inactive | inactive |
| CCc1nc2c(N)nc(N)nc2nc1-c1ccc(OC)cc1 | -3% | 44% | 2% | 86% (active) | inactive | inactive | inactive | inactive |
| N#CC(CC(=O)c1ccc(Cl)cc1)c1cccc(F)c1 (configuration not stated) | 4% | 5% | 4% | 97% (active) | inactive | inactive | inactive | inactive |
| Fc1ccccc1COc1ccc(Nc2ncnc3ccc(I)cc23)cc1Cl | 37% | 17% | -4% | 90% (active) | inactive | inactive | inactive | inactive |
| CC1CN(Cc2cccc(-c3ccc(-c4nc5ccc(F)cc5[nH]4)cc3)c2)CC(C)O1 (configuration not stated) | 88% (active) | 45% | -3% | 87% (active) | inactive | inactive | inactive | inactive |
| CCOC(=O)C(C)(C)Oc1ccc(C(=C2CC(C)(C)CC(C)(C)C2)c2ccc(O)cc2)cc1 | 78% (active) | -3% | 1% | 92% (active) | inactive | inactive | inactive | inactive |
| CN(C)CCCN(C)C(=O)c1cc2cc(-c3ccccc3)ccc2n1S(=O)(=O)c1ccccc1 | 66% (active) | 29% | -1% | 98% (active) | inactive | inactive | inactive | inactive |
| CCC1CN2CCc3c([nH]c4ccccc34)[C@@H]2C[C@@H]1CC1NCCc2cc(OC)c(OC)cc21 (some centres not stated) | 67% (active) and 83% (active) | 33% and 26% | 3% and 1% | 100% (active) | inactive | inactive | inactive | inactive |
| O=C(Nc1ccc2c(c1)CCN2C1CCN(Cc2cccc3cc[nH]c23)C1)c1ccco1 (configuration not stated) | 86% (active) | -1% | 2% | 88% (active) | inactive | inactive | inactive | inactive |
| O=C(Nc1cccc(C(F)(F)F)c1)Nc1ccc(Cl)c(Cl)c1 | 100% (active) | 5% | -4% | 100% (active) | inactive | inactive | inactive | inactive |
| O=C(NC1CC1)c1ccc(Cn2c(SCc3cccc(Cl)c3)nc3ccccc3c2=O)cc1 | 70% (active) | 2% | 1% | 90% (active) | inactive | inactive | inactive | inactive |
| CC(=O)N1N=C(c2ccc(Cl)cc2)Sc2c1nc(C1CCCCC1)n2C(C)=O | 67% (active) | 1% | -1% | 103% (active) | inactive | inactive | inactive | inactive |
| O=C(NC1CCCCC1)N(Cc1cccc(-c2ccc(CNC3CCCC3)cc2)c1)C1CCN(Cc2ccccc2)CC1 | 89% (active) | 37% | -2% | 98% (active) | inactive | inactive | inactive | inactive |
| CC(CNC(=O)c1cc2c(Cl)cc(Cl)cc2[nH]1)CNc1cc(=O)c2ccccc2[nH]1 (configuration not stated) | 11% | 11% | 5% | 97% (active) | inactive | inactive | inactive | inactive |
| FC(F)(F)c1ccc2nccc(NN=Cc3ccc(Cl)cc3)c2c1 | 53% (active) | 5% | -2% | 102% (active) | inactive | inactive | inactive | inactive |
| O=C(Nc1ccccc1O)c1ccc(Oc2cccc(C(=O)Nc3ccccc3O)c2)cc1 | 70% (active) | 33% | -1% | 97% (active) | inactive | inactive | inactive | inactive |
| Cn1nccc1C(=O)NCCNCc1ccc(-c2ccc(-c3nc4ccc(C(F)(F)F)cc4[nH]3)cc2)cc1 | 99% (active) | 35% | -2% | 100% (active) | inactive | inactive | inactive | inactive |
| COc1ccc(C2C(C(=O)Nc3ccccc3)=C(C)Nc3c(C(=O)Nc4ccccc4)cnn32)cc1 (configuration not stated) | 66% (active) | 13% | -1% | 85% (active) | inactive | inactive | inactive | inactive |
